uPA generation – qHTS for Inhibitors of Cell Surface uPA Generation | cell surface uPA generation assay, qHTS | Potency, µM (doses to about 38.3 µM), most hits filed as inhibitors | hit rate 0.31% among 330,000; active means well fitted inhibition curve with a large enough effect; inconclusive means small, poorly fitted or top-dose-only effect; inactive means no such curve, though single readings can be large or run the other way; tested in mouse RAW 264.7 cells; further: nearly all actives have a fitted effect of over 55% in size
RORg inh – qHTS for inhibitors of ROR gamma transcriptional activity | Potency, µM (highest dose often 53.6 µM), hits mostly inhibitors | AID 2551, 2010 | Drosophila S2 Gal4-RORgamma UAS-luciferase reporter, 20 h | hit rate 5.4% among 310,000 | Nuclear receptor ROR-gamma (Mus musculus), P51450; further: nearly all actives have a fitted effect of over 60% in size
Target sequence (P51450 whole entry, looked up, the tested form may be a part): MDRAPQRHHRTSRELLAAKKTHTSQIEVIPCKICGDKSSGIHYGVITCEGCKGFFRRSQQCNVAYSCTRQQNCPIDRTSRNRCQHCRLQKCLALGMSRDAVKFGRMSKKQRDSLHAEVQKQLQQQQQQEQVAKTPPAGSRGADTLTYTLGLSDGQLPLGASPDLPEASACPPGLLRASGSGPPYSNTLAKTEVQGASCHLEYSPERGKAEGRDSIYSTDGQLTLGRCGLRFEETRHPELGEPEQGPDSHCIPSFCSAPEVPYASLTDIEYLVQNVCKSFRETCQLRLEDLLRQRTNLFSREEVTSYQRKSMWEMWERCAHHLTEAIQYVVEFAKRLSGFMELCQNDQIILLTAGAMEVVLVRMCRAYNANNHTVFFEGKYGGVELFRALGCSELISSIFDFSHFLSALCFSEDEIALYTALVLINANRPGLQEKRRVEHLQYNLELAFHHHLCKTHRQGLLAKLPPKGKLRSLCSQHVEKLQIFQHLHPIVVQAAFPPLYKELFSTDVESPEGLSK
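In this cell-based reporter format, copper sulfate (700 uM final) drives Gal4–ROR gamma fusion expression from a metallothionein promoter in Drosophila Schneider cells; compounds preincubated 1 hr, reporter read after 20 hr at ambient temperature.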
Mito fusion yeast – qHTS Assay for Small Molecule Inhibitors of Mitochondrial Division or Activators of Mitochondrial Fusion; S. cerevisiae fusion-defective mutant growth rescue, CellTiterGlo 48 h; Potency, µM (series often up to 46.1 µM), usual class: activators; hit rate 0.23% among 320,000; AID 485298, 2010; further: nearly all actives have a fitted effect of over 45% in size
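Compounds are tested for their ability to restore growth of mitochondrial fusion-defective yeast strains at non-permissive 37C in YPEG medium over 48 hours. Viability is quantified by luciferase luminescence.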
Gal4-VP16 FLuc – VP16 counterscreen qHTS for inhibitors of ROR gamma transcriptional activity; Drosophila S2 Gal4-VP16 UAS-luciferase, luminescence, 20 h; Potency, µM (highest dose often 53.6 µM), hits mostly inhibitors; hit rate 3.5% among 310,000;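 further: Gal4-VP16 expression switched on by copper sulfate through the metallothionein promoter; nearly all actives have a fitted effect of over 50% in size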
BCR signal inh – qHTS Assay to Find Inhibitors of Chronic Active B-Cell Receptor Signaling; ABC-DLBCL IkBa-CBG/CBR reporter, luminescence ratio, 4 h; Potency, µM (top dose mostly 46.1 µM), actives largely listed as inhibitors; hit rate 0.05% among 340,000; active means well fitted inhibition curve with a large enough effect in the signal ratio, with a control signal flat, not every such curve was filed as active; inconclusive means small, poorly fitted or top-dose-only effect, or effect the other way, or a change in a side signal; the % refers to the signal ratio
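Cell line TMD8 (human ABC DLBCL), stably expressing tet-inducible CBG68-IkBa fusion and CBR; IMDM/0.5% FBS; cpd up to 46 uM; dox induction, 4 h, 37C/5% CO2; dual luminescence; green/red ratio; MG132 control.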
a7 integrin act – qHTS for Activators of Integrin-Mediated Alleviation for Muscular Dystrophy; alpha7betagal myoblasts, beta-gal FDG fluorescence, 48 h; Potency, µM (series often up to 38.3 µM), actives largely listed as activators; hit rate 0.064% among 350,000; AID 624291, 2012; further: nearly all actives have a fitted effect of over 60% in size
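alpha7betagal+/- myoblasts (passage 13, 250/well) treated 48 h at 37C with compounds at 1:260 dilution of DMSO stock. Lysed, then beta-galactosidase activity read as FDG fluorescence (ex 480/em 540) after 30 min, with pre-read for autofluorescence.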
Each line names hits and unclear results; the compound was inactive in the other large screens. Sampled rows, rich in hits. Any-hit rate of the full collection: about 5.5%. Unless noted, the call rests on the fitted dose curve; in most records, active means well fitted curve in the direction sought with a large enough effect; inconclusive means small, poorly fitted or top-dose-only effect, or another doubt; inactive means no such curve, though single readings can be large; an effect the other way counts as inactive or inconclusive.

CCCN(CC(=O)Nc1ccccc1C)C(=O)CCN1C(=O)c2cccc([N+](=O)[O-])c2C1=O	none (no result: RORg inh, Gal4-VP16 FLuc)
CS(=O)(=O)Nc1cccc(-c2nc(Nc3ccncc3)c3ccccc3n2)c1	RORg inh inconclusive (no result: uPA generation, Mito fusion yeast, BCR signal inh, a7 integrin act)
CCOC(=O)C1=C(CN2CCN(c3ccc(Cl)cc3)CC2)NC(=O)NC1c1ccc(OC)cc1 (centres undefined)	none (no result: uPA generation, RORg inh, Mito fusion yeast, Gal4-VP16 FLuc, a7 integrin act)
O=c1cnc2cnc(N3CCOCC3)nc2n1Cc1ccc(F)cc1	none (no result: uPA generation, Mito fusion yeast, BCR signal inh, a7 integrin act)
CCNc1ccc(Br)cc(C(=O)/C=C/c2c(Cl)cccc2Cl)c1=O	RORg inh 10µM, Gal4-VP16 FLuc inconclusive
Cc1ccc(OCC(=O)N2CCN(S(=O)(=O)c3ccc4c(c3)OCCO4)CC2)c(C)c1	a7 integrin act 2µM (no result: RORg inh, Gal4-VP16 FLuc)
COc1ccc(S(=O)(=O)Nc2cc(OC)cc3cccnc23)cc1	RORg inh 2.5µM, Gal4-VP16 FLuc inconclusive (no result: uPA generation, Mito fusion yeast, BCR signal inh, a7 integrin act)
Cc1ccccc1OC(=O)c1cccc(S(=O)(=O)N2CCN(C)CC2)c1	none (no result: RORg inh, Gal4-VP16 FLuc)
S=c1[nH]cc(-c2ccccc2)n1-c1cccc(Cl)c1	RORg inh 2.5µM, Gal4-VP16 FLuc 4.5µM
CCCCCC(=O)CC[C@@H]1[C@@H](C/C=C\CCCC(=O)O)[C@@H](O)C[C@H]1O	none (no result: uPA generation, Mito fusion yeast, BCR signal inh, a7 integrin act)
O=C(NC(=S)NC1CCS(=O)(=O)C1)c1ccccc1 (centres undefined)	none
COCc1nnc(NC(=O)c2ccc(S(=O)(=O)N(C)Cc3ccccc3)cc2)o1	RORg inh 0.79µM, Gal4-VP16 FLuc 2.2µM
O=C(NN=C1CCN(Cc2ccccc2)CC1)c1ccccc1O	RORg inh 10µM, Gal4-VP16 FLuc inconclusive, BCR signal inh inconclusive
CCOC(=O)c1c(NC(=S)Nc2ccccc2)sc(C)c1C	RORg inh 3.55µM, Gal4-VP16 FLuc inconclusive, a7 integrin act inconclusive
O=C(Nc1ccc(CN2CCOCC2)cc1)c1cc2ccccn2n1	uPA generation inconclusive, RORg inh 10µM, Gal4-VP16 FLuc 20µM, BCR signal inh inconclusive
O=C(NCCC1CCCCN1S(=O)(=O)c1ccc(F)cc1)C(=O)NCCN1CCOCC1 (centres undefined)	none (no result: RORg inh, Gal4-VP16 FLuc)
COc1ccc(C(=O)NCCC2=CCCCC2)cc1	RORg inh 12.6µM, Gal4-VP16 FLuc inconclusive, BCR signal inh inconclusive
CC(C)[C@H](N)C(=O)N[C@H]1CCC2C3CC=C4C[C@@H](O)CC[C@]4(C)C3CC[C@@]21C (some centres undefined)	none (no result: uPA generation, RORg inh, Mito fusion yeast, Gal4-VP16 FLuc, BCR signal inh)
O=C1CSC(c2cccnc2)N1CCc1ccccn1 (centres undefined)	RORg inh inconclusive, Gal4-VP16 FLuc 11µM, BCR signal inh inconclusive, a7 integrin act inconclusive
FC(F)(F)c1ccccc1-c1nc(NC2CCNCC2)c2ccccc2n1	none (no result: uPA generation, Mito fusion yeast, BCR signal inh, a7 integrin act)
COc1ccccc1Nc1nc(N)nc(CN2CCc3ccccc3C2)n1	RORg inh 11µM, Gal4-VP16 FLuc inconclusive, BCR signal inh inconclusive
COc1cc(Br)cc(/C=C/c2ccc3cccc(O)c3n2)c1OC	RORg inh 2.51µM, Gal4-VP16 FLuc inconclusive, BCR signal inh inconclusive
CCCCCCCCC[n+]1cccc2c3ccccc3ccc21	RORg inh 8.9µM, Gal4-VP16 FLuc 2.5µM, BCR signal inh inconclusive
CCC(NC(=O)c1ccccc1NC(=O)c1ccccc1)C(=O)OC (centres undefined)	RORg inh inconclusive, Gal4-VP16 FLuc 6.3µM, BCR signal inh inconclusive
COc1ccc(-c2cc(-c3ccccc3)c(C#N)c(S(C)(=O)=O)n2)cc1	RORg inh inconclusive, BCR signal inh inconclusive
CC(N)C(=O)NCC(=O)NC1CSSCC(C(=O)O)NC(=O)C(CO)NC(=O)C(C(C)O)NC(=O)C(Cc2ccccc2)NC(=O)C(C(C)O)NC(=O)C(CCCCN)NC(=O)C(Cc2c[nH]c3ccccc23)NC(=O)C(Cc2ccccc2)NC(=O)C(Cc2ccccc2)NC(=O)C(CC(N)=O)NC(=O)C(CCCCN)NC1=O (centres undefined)	none (no result: uPA generation, Mito fusion yeast, BCR signal inh, a7 integrin act)
Cc1cc(C)cc(C(=O)N2CCN(c3ccccn3)CC2)c1	BCR signal inh inconclusive
CCOCCCn1c(C)nc2c(c1=O)c1nc3ccccc3nc1n2-c1ccc2c(c1)OCCO2	none

Bioassay records from PubChem.
